# Source: PubChem BioAssay AID1345082 (National Center for Advancing Translational Sciences (NCATS), 2018)
# The campaign covered roughly 94,000 compounds. About 4,000 (4.3%) were called active. Another 29% or so got no clear call; they are omitted. The full list was thinned out, with actives kept by preference. Unmarked numbers belong to inactive results. Calls follow the shape of the dose curve; as a rule, active = well fitted inhibition curve with a large enough effect; inconclusive = small, poorly fitted or top-dose-only effect; inactive = no such curve, though single readings can be large or run the other way.
# Assay: Cytotoxic Profiling in NIH 3T3 Cell Line of Diverse Libraries Using Quantitative High-Throughput Screening; also: nearly all actives have a fitted effect of over 55% in size
# Settings: NIH 3T3 viability, CellTiter-Glo ATP luminescence, 48-72 h; series mostly up to 96.7 µM; activity change, negative = cytotoxicity: at the top concentration
# Source text: Cell-based phenotypic screening is a commonly used approach to discover biological pathways, novel drug targets, chemical probes and high-quality hit-to-lead molecules. Many hits identified from high-throughput screening campaign are ruled out through a series of follow-up potency, selectivity/specificity, and cytotoxicity assays. Prioritization of molecules with little or no cytotoxicity for a more in-depth downstream evaluation influence the future direction of projects, so cytotoxicity profiling of the screening libraries at early stage is essential for increasing the likelihood of candidate success. In this study, we analyzed results from a cell-based cytotoxicity screening campaign, comprising nearly 10,000 compounds in NCATS annotated libraries, and over 100,000 compounds in a diversity library, evaluated in four normal cell lines (HEK 293, NIH 3T3, CRL-7250 and HaCat) and a cancer cell line (KB 3-1, a HeLa subline) with overall screening outcomes, hit rates, pan-activity and selectivity. For the annotated library, we also examined the primary targets and mechanistic pathways regularly associated with cell death. To our knowledge, this is the first study to use high-throughput screening to profile large libraries for cytotoxicity assessment in both normal and cancer cell lines. In summary, the results generated here constitutes a valuable resource for the scientific community and provides insight on identifying cytotoxic compounds with particular mechanisms of action, and prioritizing compounds with suitable cytotoxicity profile for further evaluation.
# NIH 3T3 cells were seeded into white 1536-well plates using a Multidrop Combi peristaltic dispenser (ThermoFisher, Waltham, MA) at a density of 400 cells/well in 5 uL of medium respectively. A pintool (Kalypsys) was used to transfer 23 nL of compound solution to the 1536-well assay plates. After 48 or 72 hr incubation at 37 degree Celsius, 5% CO2 and 95% humidity, 2.5 uL of CellTiter-Glo (Promega) was dispensed into each well using a dispenser (Aspect Automation, St. Paul, MN) with solenoid valves (Lee Valves, Westbrook CT). Plates were left at room temperature for 10 min before imaging the ATP-coupled luminescence using a ViewLux microplate imager (PerkinElmer, Waltham, MA).
# % is scaled to controls: 0 for no effect and ±100 for the full control effect; potency is read from the fitted curve at half-maximal effect.
Compound,Potency,"activity change, negative = cytotoxicity",outcome
Cc1cccc(C)c1-c1nc(C(=O)NCc2ccc(F)cc2)n2ccccc12,,-23.7%,
COc1ccc(Cn2c(=O)c(C(=O)N3CCN(C(=O)Nc4ccccc4)CC3)nc3cccnc32)cc1,,,inactive
COc1ccc(S(=O)(=O)N2CCCC(Cn3cnc4cccnc43)C2)cc1 (stereo not given),,-22.5%,
Cc1ccc(-n2nc3n(c2=O)CCN(C(=O)Cc2ccccn2)C3)cc1,,-2.45%,
NCc1ccc(-c2cncnc2)cc1,,1.34% [at 174 µM],
Cc1ccc(OCCC2CCN(C(=O)c3cnccc3C)C2)cc1 (stereo not given),,-16.8%,
CC(C)C[C@@H]1N[C@H](C(=O)NC(C)C)Cc2c[nH]c3cccc1c23,100 µM (active),,
COc1cc(-c2noc(-c3nc(-c4ccc5c(c4)OCO5)no3)n2)cc(OC)c1OC,,2.76%,
CCN1C(=O)C2CC3(CCN(C(=O)c4cc5ccccc5[nH]4)CC3)CN2C1=O (stereo not given),,-24.2%,
O=c1n(CCN2CCN([S+](=O)([O-])c3cccs3)CC2)nc2n1CCCC2,,-21.4%,
Cc1cnc(CCNC(=O)c2ccco2)n1C1CCC1,,-12.6%,
Cc1nn(-c2ccc(C(C)C)cc2)c(C)c1[C@@H]1C=C[C@@H](NC(=S)NCC(C)C)C1,22.4 µM (active),,
O=C(Cc1cccnc1)N1CCCC(c2nc(CCOCC3CCCC3)no2)C1 (stereo not given),,-8.29%,
Cc1cccc(S(=O)(=O)N2CCC(n3cnnc3C(C)C)CC2)c1,,-17.6%,
O=C(C[C@@H]1CCNC[C@@H]1Cc1cc(-c2ccc(F)cc2)on1)NCCN1CCOCC1,,,inactive [at 174 µM]
Cc1ccc(CN2CCNC(=O)C2CC(=O)NC2(CO)CCCC2)cc1 (stereo not given),,,inactive
NC(=O)c1cccc(-c2ncc3c(n2)OCCN(c2cccc(C(F)(F)F)c2)C3=O)c1,15.8 µM (active),,
O=C(c1ccoc1)N1CCCC(c2nc(CCOCC3CCCC3)no2)C1 (stereo not given),,-12.7%,
COc1ccc(-c2cc(C(=O)NCC#N)c3cnn(C)c3n2)cc1,15.8 µM (active),,
Cc1cc(C)c(-c2nc3ncccc3[nH]2)[nH]1,,-16.4% [at 174 µM],
CC(=O)N1Cc2ccccc2CC2(CCN(Cc3cccnc3)CC2)C1,,3.26%,
COc1ccc(-c2cc(N3CCC(NC(=O)c4ccoc4)CC3)n[nH]2)cc1,,-20.6%,
COC(=O)C1CCN(C(=O)CC[C@H]2CNC(=O)[C@@H]3[C@@H](CCN3Cc3cccs3)N2C)CC1,,-16%,
COc1cccc(NC(=O)c2ccc3c(c2)NC(C)(COc2ccccc2)CO3)c1 (stereo not given),39.8 µM (active),,

Compound,Potency,"activity change, negative = cytotoxicity",outcome
COc1ccc(-c2cc(N3CCN(C(=O)c4ccncc4)CC3)n[nH]2)cc1,,-17.1%,
CC(C)C(=O)N1CCC(OC2CCN(Cc3ccccc3)CC2)CC1,,-29.4%,
C=CCNC(=O)c1ccc2ccnn2c1,,-2.27% [at 174 µM],
CCn1ncc(N2CCCC(CC(=O)NCc3cccnc3)C2)cc1=O (stereo not given),,4.64%,
COCC(=O)N(C1CCOCC1)C1CCN(S(=O)(=O)c2ccccc2)CC1,,-10.5%,
Cc1cc(C)cc(-c2ccc(CN3CCCC(NC(=O)c4ccccc4)C3)cc2)c1 (stereo not given),22.4 µM (active),,
Cc1cc(C(=O)NCC2(COc3cccnc3)C[C@@H](O)[C@@H](O)C2)n(C)n1 (stereo not given in full),,-25.3% [at 174 µM],
CC(=O)N1CCN(C(=O)c2cc(-c3cccc(F)c3)nc3c2cnn3C)CC1,,-25.5%,
COc1ccc(N2CCN(C3CCCN(CC(=O)N(C)C(C)C)C3)CC2)cc1 (stereo not given),,-1.05%,
CCOc1cc(C(=O)N2CCCN(c3cc(-c4ccccc4)[nH]n3)CC2)cc(OCC)c1OCC,,-8.89%,
O=C(Cc1cccc(F)c1)Nc1cnc(-c2cccnc2)nc1,,-21.8%,
O=C(NCc1ccc2c(c1)OCO2)C1CCCN(Cc2cccc(-c3cccs3)c2)C1 (stereo not given),31.6 µM (active),,
CC(C)c1ccc(N2C(=O)N[C@@H]3CCN(C(=O)c4ccc(C(C)(C)C)cc4)[C@@H]3C2=O)cc1,70.8 µM (active),,
COc1ccc2nc3n(c2c1)[C@@H](CNC(=O)c1cnccn1)COC3,,,inactive
CC1=C[C@@H](CNC(=O)NC(C)C)[C@H](C(C)C)C[C@H]1Cc1nnc(-c2ccncc2)o1,56.2 µM (active),,
Cc1cccc(-c2noc([C@@H]3Cc4nc[nH]c4CN3C(=O)CCC(=O)O)n2)c1,,-4.77% [at 174 µM],
COCCn1c(C)cc(C(=O)N2CCCCCCNC(=O)CC2)c1C,,-18.9%,
Cc1nn(-c2ccccc2)c2c1C(C(C)C)N(C1CCN(C(=O)c3ccc(Cl)nc3)CC1)C2=O (stereo not given),,-26.8%,
Cc1nc(C)c(C(=O)N2CCN(C(=O)N(C)C)[C@@H]3CS(=O)(=O)C[C@@H]32)s1,,-15.2%,
CC(C)N(C)Cc1nnnn1CC(=O)NCc1ccc2nonc2c1,,-1.51%,
Cc1ccc(-c2cc(N3CCC(CNC(=O)c4ccc(N(C)C)cc4)CC3)n[nH]2)cc1,,,inactive
Cc1cc(C(=O)N2CCC(N3C(=O)C(O)C34CCCCC4)CC2)nn1C (stereo not given),,-3.23%,
N#Cc1cccc(CN2CCc3nc(N4CCc5ccccc5C4)[nH]c(=O)c3CC2)c1,,-0.249%,
Cc1cc(Cn2cc3c4c(cccc42)[C@H](CC(C)C)N[C@H](C(=O)N2CCCCCC2)C3)no1,31.6 µM (active),,

Compound,Potency,"activity change, negative = cytotoxicity",outcome
COc1ccccc1-n1c(=O)c(C(=O)N2CCN([S+](=O)([O-])c3cccs3)CC2)nc2cccnc21,,4.07%,
CC(C)c1ccc(CNC(=O)CCn2ccn3nc4c(c3c2=O)CCCC4)cc1,,-28.9%,
COC[C@@H]1CN(Cc2ccccn2)C[C@H]1C(=O)N(C)C,,-6.36%,
O=C(NCc1nc(-c2cccc(F)c2)c(-c2ccccn2)[nH]1)[C@@H]1CCCN1,,-3.54%,
CCNc1cc(N2CCC(CCC(=O)Nc3ccc(C)cc3C)CC2)ncn1,,-28%,
CC(C)CCN1CCC2(C1)C(=NC1CCCCC1)NC(=O)N2c1cc(F)cc(F)c1 (stereo not given),35.5 µM (active),,
O=C(NCc1ccccn1)c1ccc2oc(-c3cccnc3)nc2c1,,-20.7%,
COc1ccc(CCNC(=O)c2nnn3cc(-c4ccccc4)[nH]c(=O)c23)cc1OC,,-24.9%,
O=C(c1c[nH]c2ccccc12)N1CCC2(COc3ccncc3S(=O)(=O)N2)C1 (stereo not given),,-4.03%,
CN(C)Cc1cn(C[C@H]2C[C@@H](NS(=O)(=O)c3ccccc3)[C@H](O)[C@@H]2O)nn1,,-5.32% [at 174 µM],
CCc1cccc(NC(=O)CN2C(=O)NC(c3ccc(Cl)cc3)C3=C2COC3=O)c1 (stereo not given),25.1 µM (active),,
O=C(c1cn2cc(Cl)ccc2n1)N1CCc2nc(-c3ccccc3)[nH]c2C1,,-40.3%,
C[C@]1(CO)[C@H]2Cc3sc(NC(=O)C4CCC4)nc3[C@@H](CC(=O)N3CCCCC3)[C@]2(C)CC[C@H]1O,,-20.3%,
CCCN1CC(Oc2ccc(-c3noc(C4CC4)n3)cc2)C1,,-8.55%,
CN(c1ccccc1)c1cc(=O)c2ccnc(-c3ccc(CO)cc3)c2o1,8.91 µM (active),,
O=C(NC[C@H]1COCc2nc3cc(C(F)(F)F)ccc3n21)c1cnccn1,,-12.6% [at 138 µM],
CCn1c(=O)c2ccnn2c2ccc(C(=O)NCc3ccc(N4CCOCC4)cc3)cc21,inactive,,
O=C1NCCN(Cc2ccccc2)C1CC(=O)N1CCN(c2ccccc2)CC1 (stereo not given),,-1.32%,
COc1ccccc1C(=O)N1CCCN(c2ccc3nnc(C)n3n2)CC1,,0.238%,
CNC(=O)c1cc(C)nc2onc(C3CCN(C(=O)C4CCCCC4)C3)c12 (stereo not given),,-26.6%,
COc1ccc(C(=O)N2CCCC(C(=O)N3CCCC(c4nc5ccncc5[nH]4)C3)C2)cc1 (stereo not given),,-24%,
O=C(Nc1cccc(Cl)c1)c1cnc2c(c1)N(C(=O)CCc1ccccc1)CCC2,,-20% [at 138 µM],
Cc1cc(C(=O)NCC(C)C)c2c(C3CCNC3)noc2n1 (stereo not given),,2.92% [at 138 µM],
COc1ccc(-c2cc(-c3cccc4[nH]ncc34)cn3cncc23)cn1,14.1 µM (active),,

Compound,Potency,"activity change, negative = cytotoxicity",outcome
COCc1nc(-c2ccc(OC3CNC3)cc2)no1,,-1.51%,
Cc1ccccc1NC(=O)CN1C(=O)NC(c2ccccc2Cl)C2=C1COC2=O (stereo not given),,,inactive
O=C1CCN(C(=O)Cc2cccc(F)c2)CCCC(c2nc(-c3cccnc3)no2)CCN1 (stereo not given),,-20%,
Cc1cccc(C(=O)N2CCC(Oc3ccc(-c4noc(C(C)C)n4)cc3)C2)c1 (stereo not given),,-31.8%,
Cc1noc(-c2ccccc2OC2CCN(C(=O)c3cnccc3C)C2)n1 (stereo not given),,-15.5%,
O=C(CN1CCC2(CC1)NC(=O)CC2C(=O)O)NCCc1ccc(F)cc1 (stereo not given),,-10.7%,
CC(C)Cc1cc(CNc2nc(C(C)(C)C)nc3c2cnn3C)no1,44.7 µM (active),,
CC(=O)N1CCCC1C(=O)N1CCC(c2ccccc2)CC1 (stereo not given),,,inactive
Cc1ccc2c(c1)C(C[C@H]1CN(C(=O)NC(C)C)CC[C@H]1CC(=O)O)=NCC2,,1.35% [at 174 µM],
O=C1NCc2ccccc2CC12CCN(CC1CCCCC1)C2 (stereo not given),,-13.4%,
O=C(NCCc1ccccn1)c1ccc2c(c1)OCCN(c1ccccc1)C2,,-16.9% [at 138 µM],
N#Cc1cccc(NC(=O)O[C@@H]2CO[C@H]3[C@@H]2OC[C@@H]3Nc2nccc(-c3ccccc3)n2)c1,35.5 µM (active),,
C=CCOC(=O)Nc1nc2c(s1)C[C@@H]1[C@](C)(CO)[C@H](O)CC[C@@]1(C)[C@@H]2CC(=O)N(CC)CC,,-24.1%,
O=C(NC1CCN(c2nc3ncccc3o2)CC1)c1ccc(F)cc1,,-19.8% [at 138 µM],
COCCN1C(=O)c2cccn2CC1CNC(=O)c1cc2ccccc2[nH]1 (stereo not given),,-6.67%,
CCCN(CC1CCOC1)C(=O)Nc1cc(F)ccc1F (stereo not given),,-6.36%,
Cc1ccc(CN2CCC3(Cc4ccccc4CNC3=O)C2)cc1 (stereo not given),,-26.8%,
CCc1nc(N(C)Cc2nccn2Cc2ccccc2)c2cnn(C)c2n1,,-36.8%,
COc1cccc(-c2cc(C(=O)Nc3cccc(F)c3)c3cnn(C)c3n2)c1,,-21.1%,
Cc1nn2c(c1-c1ccccc1-c1ccccc1)N(CC1CC1)CCC2,3.16 µM (active),,
CNC(=O)N1CCC(N2CC(OCC3CC3)C23CCCCC3)CC1 (stereo not given),,-2.4%,
COc1ccc(C2Cn3cnc(-c4nc(-c5ccc(OC)cc5OC)no4)c3CO2)cc1 (stereo not given),20 µM (active),,
Cc1nc(N2CCC(NC(=O)c3cnccn3)CC2)cc(C(F)(F)F)n1,,-1.41%,
